Potency, activity change, negative = inhibition and max response data for 23 molecules are collected here from PubChem BioAssay (NCATS).

Experiment [1] concerns the target DNA repair nuclease/redox regulator APEX1 (Homo sapiens) (UniProt P27695). The experiment can be described thus: qHTS Validation Assay for Inhibitors of the Human Apurinic/apyrimidinic Endonuclease 1 (APE1) (AID 1705; further: potency means the concentration at half of the fitted maximal effect;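 on activity change, negative = inhibition: TAMRA fluorescence gain over two minutes as APE1 cuts a quenched THF abasic duplex; on the % scale 0 is the no-effect control and ±100 the full control effect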). Particulars: purified APE1 endonuclease activity, fluorescence, titration; series mostly up to 57.1 µM. In a few lines: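 Endonuclease activity of human APE1 is followed as dequenching when the enzyme incises a tetrahydrofuran abasic site in a short duplex labelled 5'-TAMRA/3'-BHQ-2 (50 nM final), after 15 min enzyme–compound preincubation at room temperature.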
(In general: Quantitative high-throughput screening tests each substance at several concentrations.)

Experiment [2] is described as follows: Counterscreen for APE1 Inhibitors: Fluorescent Dye Displacement Validation Assay (AID 1707). Further: potency means the concentration at half of the fitted maximal effect.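 On activity change, negative = inhibition: plate controls were ThO with dsDNA and no compound for no effect and ThO without dsDNA for full effect.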 Particulars: fluorescent dye displacement from DNA; series mostly up to 57.1 µM. Put shortly: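 Counterscreen flags promiscuous DNA binders: compounds displacing ThO from duplex DNA (abasic THF site, 50 nM) reduce 540 nm emission (480 nm excitation). ThO 250 nM final; Tris-HCl pH 7.5 with NaCl, MgCl2 and Tween-20.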

The target of experiment [3] is Endonuclease 4 (Escherichia coli (strain K12)) (UniProt P0A6C1). The experiment can be described thus: Counterscreen for APE1 Inhibitors: qHTS Validation Assay for Inhibitors of Endonuclease IV (AID 1708). Further: on the % scale 0 is the no-effect control and ±100 the full control effect. As to conditions: E. coli endonuclease IV, DNA cleavage fluorescence; series mostly up to 57.1 µM. Put shortly: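 Incision of a double-stranded 50 nM TAMRA/BHQ-2 abasic substrate was followed kinetically (525/598 nm, reads every 60 s) after 15 min enzyme–compound preincubation with 2 nM EndoIV in pH 7.5 Tris buffer with MgCl2, DTT and Tween-20; concentration-response format.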
In general terms: A counterscreen serves to expose hits that act by an unwanted route or on another target.

Experiment [4] is described as follows: qHTS for differential inhibitors of proliferation of Plasmodium falciparum line 7G8 (AID 1815).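 Further: parasite growth measured after three days of incubation.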 Further: potency means the concentration at half of the fitted maximal effect.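 On activity change, negative = inhibition: plate controls were vehicle wells for no effect and reference inhibitor wells for full effect.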 As to conditions: Plasmodium falciparum 7G8 proliferation inhibition; series mostly up to 28.7 µM.
The nature of experiment [5]: qHTS for differential inhibitors of proliferation of Plasmodium falciparum line GB4 (AID 1816).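 Further: parasite growth measured after 72 h incubation.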 Further: potency means the concentration at half of the fitted maximal effect.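 On activity change, negative = inhibition: 0% = vehicle DMSO and -100% = reference inhibitor.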 Particulars: Potency: Plasmodium falciparum GB4 proliferation inhibition; series mostly up to 28.7 µM.
Experiment [6] in a line: qHTS for differential inhibitors of proliferation of Plasmodium falciparum line 3D7 (AID 1876). Further: potency means the concentration at half of the fitted maximal effect. Particulars: P. falciparum 3D7 proliferation inhibition; series mostly up to 28.7 µM.
Experiment [7] can be described thus: qHTS for differential inhibitors of proliferation of Plasmodium falciparum line D10 (AID 1877).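 Further: parasites grown with compound for 72 h before DNA staining.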 Further: potency means the concentration at half of the fitted maximal effect.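 On activity change, negative = inhibition: plate controls were vehicle wells for no effect and reference inhibitor wells for full effect.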 Particulars: series mostly up to 28.7 µM.
A short description of experiment [8]: qHTS for differential inhibitors of proliferation of Plasmodium falciparum line Dd2 (AID 1882). Further: nearly all actives have a fitted effect of over 65% in size. Further: potency means the concentration at half of the fitted maximal effect.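 On activity change, negative = inhibition: plate controls were DMSO vehicle for no effect and 0.29 µM artemisinin for full effect.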 As to conditions: Potency: Plasmodium falciparum Dd2 proliferation inhibition; series mostly up to 28.7 µM. Put shortly: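 SYBR Green DNA fluorescence (ex 485, em 535 nm) after overnight lysis quantifies parasite growth; compound exposure lasted 72 h at 37 C on infected red cells at 2.5% hematocrit, 0.3% parasitemia (final). Artemisinin 0.29 uM and vehicle wells define normalization.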

Experiment [9] can be described thus: qHTS for differential inhibitors of proliferation of Plasmodium falciparum line W2 (AID 1883).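 Further: parasites grown with compound for 72 h before lysis and staining.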 Further: potency means the concentration at half of the fitted maximal effect.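 On activity change, negative = inhibition: 0% = vehicle wells and -100% = control inhibitor wells.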 As to conditions: Potency: Plasmodium falciparum W2 proliferation inhibition; series mostly up to 28.7 µM.
Experiment [10] can be described thus: qHTS Assay for Lipid Storage Modulators (AID 1519; calls by dose curve; on activity change, negative = inhibition: on the % scale 0 is the no-effect control and ±100 the full control effect). As to conditions: Drosophila S3 cells, BODIPY lipid droplet/cell ratio, laser cytometry, cells loaded with oleic acid; for activity change, negative = inhibition: at 57.5 µM (top of the series). Put shortly:
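Cells seeded at 5,000 per well were treated with compounds over a concentration series and loaded with oleic acid (400 uM, as added). Lipid droplet fluorescence (488 nm excitation, 500-530 nm channel) was read by laser-scanning cytometry and normalized to 20 uM Triacsin C.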

Where [11] appears, read: measured here: cell count channel max response.
Setting [12] is: measured here: lipid channel max response.

Records with an inconclusive call do not appear. The source made the active and inactive calls. Unless noted, the call rests on the fitted dose curve; in most records, active means well fitted curve in the direction sought with a large enough effect; inconclusive means small, poorly fitted or top-dose-only effect, or another doubt; inactive means no such curve, though single readings can be large; an effect the other way counts as inactive or inconclusive.

Sequence of DNA repair nuclease/redox regulator APEX1 (Homo sapiens) (P27695 whole entry, looked up): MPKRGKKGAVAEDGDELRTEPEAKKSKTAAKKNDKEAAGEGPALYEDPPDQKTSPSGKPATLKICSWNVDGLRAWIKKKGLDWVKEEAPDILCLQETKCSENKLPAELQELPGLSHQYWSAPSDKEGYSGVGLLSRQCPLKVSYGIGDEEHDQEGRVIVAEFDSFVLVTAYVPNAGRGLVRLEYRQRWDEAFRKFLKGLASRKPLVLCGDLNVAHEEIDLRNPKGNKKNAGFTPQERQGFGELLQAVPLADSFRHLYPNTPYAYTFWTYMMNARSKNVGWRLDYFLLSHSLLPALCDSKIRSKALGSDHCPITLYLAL

Regarding `CC(=O)NBr`, the Potency result in experiment [1], in [2], in experiment [3], in experiment [4], in [5] and in experiment [6] was “inactive” throughout. For the same molecule, the Potency result in experiment [7], in experiment [8] and in experiment [9] was “inactive” throughout.
In the case of `Oc1ccc2c3c1O[C@H]1c4[nH]c5ccccc5c4C[C@@]4(O)C(C2)N(CC2CC2)CCC314` (stereo partly drawn), the Potency entry in experiment [1], in experiment [2] and in experiment [3] was “inactive” throughout. The Potency is 8.91 µM (active) in experiment [4]; 8.91 µM (active) in experiment [5]; 10 µM (active) in [6]; 12.6 µM (active) in experiment [7]; 8.91 µM (active) in experiment [8]; 6.31 µM (active) in experiment [9].
On to `CC(N)Cc1c[nH]c2ccc(OCc3cccs3)cc12` (stereo not drawn), for which the activity change, negative = inhibition in experiment [10] was -0.884% (inactive). Moreover, the values for the max response in experiment [10] (setting [11]) and in experiment [10] (setting [12]) were -45.6% and -46.5%, respectively. Moreover, in experiment [1], the Potency result was “inactive”. Also, the Potency was 7.94 µM (active) in experiment [4], 7.94 µM (active) in [5], 10 µM (active) in experiment [6] and 7.94 µM (active) in experiment [9].
With `CN(N=O)c1cc(O)ccc1O`, the Potency is 1.41 µM (active) in [1] and 14.1 µM (active) in experiment [2]. Besides, the Potency result in experiment [3], in [4], in experiment [6], in [7], in experiment [8] and in [9] was “inactive” each time.
As to `NCCCP(=O)(O)O`, the Potency result in experiment [1], in experiment [2], in experiment [3], in experiment [4], in experiment [5] and in experiment [6] was “inactive” each time. For the same molecule, the Potency entry in [7], in [8] and in experiment [9] was “inactive” throughout.
Take `CC1(C(=O)O)C2CCC(O2)C1(C)C(=O)O` (stereo not drawn): the Potency result in [1], in [2] and in experiment [3] was “inactive” throughout. Further, the Potency in experiment [4] was 3.55 µM (active); in [5] it was 3.16 µM (active); in [6], 2.24 µM (active); in [7] it was 1.58 µM (active); in experiment [8], 5.01 µM (active); in experiment [9], 1.12 µM (active).
As for `Ic1ccccc1CNC1C2CCN(CC2)C1C(c1ccccc1)c1ccccc1` (stereo not drawn), the Potency entry in [1], in experiment [2] and in experiment [3] was “inactive” each time. In addition, the Potency was 7.08 µM (active) in experiment [4]; 5.01 µM (active) in [5]; 5.01 µM (active) in experiment [6]; 11.2 µM (active) in experiment [7]; 3.16 µM (active) in experiment [8]; 1.41 µM (active) in experiment [9].
On to `CN1C2CCC1CC(OC(c1ccccc1)c1ccc(Cl)cc1)C2` (stereo not drawn), for which the activity change, negative = inhibition in experiment [10] was 0.923% (inactive). For the same molecule, the max response is -27.9% in [10] (setting [11]) and -25.4% in [10] (setting [12]). For the same molecule, the Potency entry in experiment [1] was “inactive”. For the same molecule, the Potency is 2.24 µM (active) in [4]; 2.24 µM (active) in experiment [5]; 2.24 µM (active) in [6]; 7.94 µM (active) in experiment [7]; 8.91 µM (active) in experiment [8]; 1.12 µM (active) in [9].
`C[C@]12Cc3cn4c(nc3C=C1CCC1C2CC[C@@]2(C)[C@H]1CC[C@@]2(O)C#N)nc1ccccc14` (stereo partly drawn): the Potency result in experiment [1], in experiment [2] and in experiment [3] was “inactive” in each case. The Potency in experiment [4] is 1.26 µM (active); in experiment [5], 3.16 µM (active); in [6], 2.82 µM (active); in experiment [7] it was 5.01 µM (active); in experiment [8] it was 3.55 µM (active); in experiment [9] it was 2.82 µM (active).
As for `NC(C(=O)O)c1cc(=O)[nH]o1` (stereo not drawn), the Potency entry in [1], in experiment [2], in experiment [3], in experiment [4], in experiment [5] and in [6] was “inactive” in each case. Further, the Potency entry in experiment [7], in [8] and in [9] was “inactive” in each case.
`C[N+]1(C)CCOC(O)(c2ccc(-c3ccc(C4(O)C[N+](C)(C)CCO4)cc3)cc2)C1` (stereo not drawn): the Potency entry in experiment [1], in experiment [2], in [3], in experiment [4], in experiment [7] and in experiment [8] was “inactive” in each case.
As to `C[N+](C)(C)CC#CCN1CCCC1=O`, the activity change, negative = inhibition in [10] is 1.94% (inactive). Also, the max response in experiment [10] (setting [11]) stood at 5.23%; in experiment [10] (setting [12]), 8.27%. Also, the Potency entry in experiment [2], in [5], in experiment [6], in experiment [7] and in experiment [8] was “inactive” each time.
With `Clc1ccc(N2CC3CCC(C2)N3)nn1`, the Potency entry in [1], in [2], in experiment [3], in [4], in [6] and in experiment [7] was “inactive” each time. For the same molecule, in experiment [8], the Potency entry is “inactive”.
For `C=CCN1CC[C@]23c4c5ccc(O)c4O[C@@H]2/C(=N/N=C2\CC[C@@]4(O)C6Cc7ccc(O)c8c7[C@@]4(CCN6CC=C)[C@@H]2O8)CC[C@@]3(O)C1C5`, the Potency entry in [1], in experiment [2] and in [3] was “inactive” throughout. Further, the Potency in [4] is 2.51 µM (active); in experiment [5], 3.16 µM (active); in experiment [6], 2.24 µM (active); in [7], 2.82 µM (active); in experiment [8] it was 8.91 µM (active); in [9] it was 2.51 µM (active).
Take `N[C@@H](CCl)C(=O)O`: the Potency result in experiment [1], in experiment [2], in experiment [3], in experiment [4], in experiment [5] and in [6] was “inactive” each time. Further, the Potency entry in experiment [7] and in experiment [8] was “inactive” each time.
As to `CCCn1c(=O)c2[nH]c(C3CCCC3)nc2n(CCCOC(=O)c2ccc(S(=O)(=O)F)cc2)c1=O`, the Potency result in experiment [1], in [2], in experiment [3] and in experiment [7] was “inactive” in each case. The results for the Potency in [4] and in experiment [9] were 12.6 µM (active) and 11.2 µM (active), respectively.
As to `c1ccc2cc(CC3=NCCN3)ccc2c1`, the activity change, negative = inhibition in experiment [10] was 1.13% (inactive). Also, the max response in experiment [10] (setting [11]) was found to be 29%; in experiment [10] (setting [12]) it was 31.2%. In addition, the Potency entry in experiment [1], in experiment [3], in [6], in [7] and in experiment [8] was “inactive” in each case. For the same molecule, the results for the Potency in experiment [5] and in experiment [9] were 10 µM (active) and 12.6 µM (active), respectively.
With `CP(=O)(O)C1=CCNCC1`, the Potency result in [1], in experiment [2], in experiment [3], in experiment [4], in experiment [5] and in experiment [6] was “inactive” throughout. The Potency entry in experiment [7], in experiment [8] and in experiment [9] was “inactive” in each case.
Take `O=c1c2ccccc2[se]n1-c1ccccc1`: the Potency entry in [1], in [2] and in [3] was “inactive” in each case. Further, the Potency in [4] was 14.1 µM (active); in experiment [5], 14.1 µM (active); in [9], 17.8 µM (active).
Turning to `NCCc1c[nH]c2ccc(C(N)=O)cc12`, the activity change, negative = inhibition in [10] is -0.884% (inactive). In addition, the max response in experiment [10] (setting [11]) is 2.92%; in [10] (setting [12]) it was 1.87%. For the same molecule, the Potency entry in experiment [1], in experiment [4], in experiment [5], in experiment [6], in [7] and in [8] was “inactive” each time.
For `Nc1ccc(CCN2CCN(c3cccc(C(F)(F)F)c3)CC2)cc1`, the activity change, negative = inhibition in experiment [10] was 2.29% (inactive). Also, the values for the max response in experiment [10] (setting [11]) and in [10] (setting [12]) were -6.99% and -6.09%, respectively. For the same molecule, the Potency entry in experiment [1], in [6] and in experiment [8] was “inactive” in each case. The figures for the Potency in experiment [4] and in experiment [9] were 7.94 µM (active) and 10 µM (active), respectively.
Consider `N#CC(C#N)=Cc1cc(O)c(O)c(O)c1`, for which the Potency result in experiment [1], in experiment [2] and in experiment [3] was “inactive” throughout. Also, the Potency in experiment [4] was 6.31 µM (active); in [5], 10 µM (active); in experiment [6], 12.6 µM (active); in experiment [7], 12.6 µM (active); in [9], 7.94 µM (active).
Turning to `CCS(=O)(=O)Nc1cccc(C(=C2CCCCC2)c2cnc[nH]2)c1`, in experiment [10], the activity change, negative = inhibition was 1.44% (inactive). The max response was determined as 56.8% in experiment [10] (setting [11]) and 58% in experiment [10] (setting [12]). Moreover, in [1], the Potency result is “inactive”. The Potency in [4] is 7.08 µM (active); in experiment [5], 12.6 µM (active); in experiment [6], 11.2 µM (active); in experiment [7], 14.1 µM (active); in [8], 10 µM (active); in experiment [9] it was 8.91 µM (active).
